For 36 compounds, Potency results are on record in PubChem BioAssay (Tox21).

Structures are written as SMILES. Records with an inconclusive call do not appear. Activity calls are given as the source filed them. Unless noted, the call rests on the fitted dose curve; in most records, active means well fitted cell-killing curve with a large enough effect in the repeat runs; inconclusive means weak or mixed curves, or effect the other way; inactive means flat fitted curve, though single readings scatter.
Potency means the concentration at half of the fitted maximal effect.

The first assay deals with Estrogen receptor beta (Homo sapiens) (UniProt Q92731). As to the kind of experiment: qHTS assay to identify small molecule antagonists of the estrogen receptor beta (ER-beta) signaling pathway (AID 1259378; active means well fitted inhibition curve with a large enough effect in the signal ratio in the repeat runs, not every such curve was filed as active; the % refers to the signal ratio). The following applies: ER-beta-UAS-bla HEK293T, beta-lactamase FRET ratio, 16 h; series mostly up to 92.4 µM. The procedure, abridged: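 ER-beta-UAS-bla HEK293T cells in 2% charcoal-stripped FBS medium treated with compound plus 1nM final 17-beta-estradiol for 16 hr at 37C. Beta-lactamase reporter read by FRET substrate fluorescence after 2 hours at room temperature.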
Estrogen receptor beta (Homo sapiens), sequence (Q92731 whole entry, looked up): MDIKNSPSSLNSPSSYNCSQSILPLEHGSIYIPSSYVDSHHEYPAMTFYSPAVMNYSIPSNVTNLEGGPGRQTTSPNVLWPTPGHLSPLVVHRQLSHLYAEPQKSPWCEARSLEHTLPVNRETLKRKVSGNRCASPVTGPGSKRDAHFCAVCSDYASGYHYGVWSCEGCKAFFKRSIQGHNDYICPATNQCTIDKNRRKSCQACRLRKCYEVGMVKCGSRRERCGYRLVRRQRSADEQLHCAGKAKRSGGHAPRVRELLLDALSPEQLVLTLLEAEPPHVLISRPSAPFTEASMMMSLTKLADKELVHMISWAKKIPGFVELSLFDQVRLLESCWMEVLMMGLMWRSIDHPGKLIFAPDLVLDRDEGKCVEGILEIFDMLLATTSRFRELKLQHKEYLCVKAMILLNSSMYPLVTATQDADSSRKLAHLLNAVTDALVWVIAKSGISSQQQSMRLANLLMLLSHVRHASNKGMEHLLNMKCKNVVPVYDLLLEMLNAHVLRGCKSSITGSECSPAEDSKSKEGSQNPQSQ
Background: qHTS replaces the single test concentration by a dilution series.
`CCCCOc1ccc(C(=O)CCN2CCCCC2)cc1`: the Potency entry was “inactive”.

Regarding `COc1ccccc1OCCNCC(O)COc1cccc2[nH]c3ccccc3c12` (stereo not given), the Potency is 7.5 µM (active).

Turning to `Cc1c(C)n(Cc2ccccc2)c2ccc(C(=O)OCCN(C)C)cc12`, the Potency was 23.7 µM (active).

Consider `Cc1cc(Nc2ccc(O)cc2)ccc1N`, for which the Potency entry was “inactive”.

Tested on in the next assay: not listed separately
Put plainly: qHTS assay to identify small molecule agonists of the androgen receptor (AR) signaling pathway in the presence of an antagonist - cell viability counter screen (AID 1259379). Further: nearly all actives have a fitted effect of over 25% in size. Conditions: MDA-kb2 viability, CellTiter-Fluor, 16 h; series mostly up to 92.4 µM. A digest of the protocol:
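A CellTiter-Fluor read-out measured viability of MDA-kb2 reporter cells (MMTV promoter with AR and GR response elements). Treatment: nilutamide 3.0uM final with compounds at 15 concentrations, 16 hr, 37C, 0% CO2.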
On to `CO[C@H]1C=CO[C@@]2(C)Oc3c(C)c(O)c4c(O)c(cc(O)c4c3C2=O)NC(=O)/C(C)=C\C=C/[C@H](C)[C@H](O)[C@@H](C)[C@@H](O)[C@@H](C)[C@H](OC(C)=O)[C@@H]1C`, for which the Potency is 48.9 µM (active).

For the compound `O=C1NCCN1CCN1CCC(c2cn(-c3ccc(F)cc3)c3ccc(Cl)cc23)CC1`, the Potency is 15 µM (active).

With `SCCCCCCCCS`, the Potency result was “inactive”.

For the compound `CN(C)c1ccc(N=Nc2ccccc2C(=O)O)cc1`, the Potency was 68.6 µM (active).

For the compound `CCCCCCCCCC(=O)N(C)C`, the Potency result is “inactive”.

With `C=CC(=O)OCCOCC(CC)(COCCOC(=O)C=C)COCCOC(=O)C=C`, the Potency was 40.2 µM (active).

For `O=C(Nc1ccc(Cl)c(Cl)c1)c1cc(Cl)cc(Cl)c1O`, the Potency is 6.86 µM (active).

For `CCC(C)c1cc([N+](=O)[O-])cc([N+](=O)[O-])c1OC(=O)OC(C)C` (stereo not given), the Potency was 61.1 µM (active).

As for `CC(C)(c1cc(Br)c(OCCO)c(Br)c1)c1cc(Br)c(OCCO)c(Br)c1`, the Potency is 47.5 µM (active).

`CCC(C)(C)c1cc(O)c(C(C)(C)CC)cc1O`: the Potency is 61.1 µM (active).

As for `Cc1ccc(-n2[nH]c(C)c(N=Nc3cccc(-c4cccc(C(=O)O)c4)c3O)c2=O)cc1C`, the Potency is 29.8 µM (active).

Consider `CCCCOc1ccc(C(=O)CCN2CCCCC2)cc1`, for which the Potency is 29.8 µM (active).

`CC(=O)OC(OC(C)=O)c1ccc([N+](=O)[O-])o1`: the Potency was 62.2 µM (active).

Turning to `CCC1(c2cnc[nH]2)Cc2ccccc2C1`, the Potency result is “inactive”.

`COc1ccccc1OCCNCC(O)COc1cccc2[nH]c3ccccc3c12` (stereo not given): the Potency is 29.8 µM (active).

Consider `COC(=O)C1=C(C)NC(C)=C(C(=O)OCCCN2CCC(c3ccccc3)(c3ccccc3)CC2)C1c1cccc([N+](=O)[O-])c1` (stereo not given), for which the Potency is 29.8 µM (active).

For `Oc1ccc(-c2ccc(O)cc2)cc1`, the Potency entry was “inactive”.

Take `Cc1cc(Nc2ccc(O)cc2)ccc1N`: the Potency was 24.2 µM (active).

For the compound `Nc1cc(Cl)c([N+](=O)[O-])cc1O`, the Potency is 48.2 µM (active).

`COc1cc(C=C2CCC/C(=C\c3ccc(O)c(OC)c3)C2=O)ccc1O`: the Potency was 26.6 µM (active).

For `C[C@@]12C(=O)OC(=O)[C@]1(C)C1CCC2O1`, the Potency was 5.96 µM (active).

With `Cc1cc2c(C(C)C)c(O)c(O)c(C=O)c2c(O)c1-c1c(C)cc2c(C(C)C)c(O)c(O)c(C=O)c2c1O`, the Potency was 29.8 µM (active).

On to `CC1CCCCN1CCCOC(=O)c1ccc(OC2CCCCC2)cc1` (stereo not given), for which the Potency was 26.6 µM (active).

Tested on in the next assay: not listed separately
Put plainly: qHTS assay to identify small molecule agonists of the estrogen receptor beta (ER-beta) signaling pathway - cell viability counter screen (AID 1259380). Further: nearly all actives have a fitted effect of over 30% in size. The following applies: ER-beta-bla HEK293T viability, CellTiter-Glo luminescence, 16 h; series mostly up to 92.4 µM. A digest of the protocol: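 Cells used were ER-beta-UAS-bla HEK293T in medium with 2% charcoal-stripped FBS. They were treated for 16 hr at 37C. Viability came from CellTiter-Glo luminescence.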
Take `CCO[Si](CCCSSSSCCC[Si](OCC)(OCC)OCC)(OCC)OCC`: the Potency is 61.2 µM (active).

With `CCCCN(CCCC)CCC(O)c1cc2c(Cl)cc(Cl)cc2c2cc(C(F)(F)F)ccc12` (stereo not given), the Potency is 7.5 µM (active).

In the case of `O=C1NCCN1CCN1CCC(c2cn(-c3ccc(F)cc3)c3ccc(Cl)cc23)CC1`, the Potency was 13.3 µM (active).

In the case of `SCCCCCCCCS`, the Potency result was “inactive”.

In the case of `CN(C)c1ccc(N=Nc2ccccc2C(=O)O)cc1`, the Potency result is “inactive”.

For `CCCCCCCCCC(=O)N(C)C`, the Potency entry is “inactive”.

On to `CCN(CC)CCOc1ccc(C(O)(Cc2ccc(Cl)cc2)c2ccc(C)cc2)cc1` (stereo not given), for which the Potency is 26.6 µM (active).

Take `C[n+]1c2cc(N)ccc2cc2ccc(N)cc21` (tested in a mixture with another compound): the Potency was 11.9 µM (active).

Turning to `C=CC(=O)OCCOCC(CC)(COCCOC(=O)C=C)COCCOC(=O)C=C`, the Potency is 89.9 µM (active).

Turning to `N#CSCSc1nc2ccccc2s1`, the Potency is 8.63 µM (active).

`O=C(Nc1ccc(Cl)c(Cl)c1)c1cc(Cl)cc(Cl)c1O`: the Potency is 21.7 µM (active).

For `Nc1ccc2cc3ccc(N)cc3nc2c1`, the Potency is 2.37 µM (active).

As to `CC(C)(c1cc(Br)c(OCCO)c(Br)c1)c1cc(Br)c(OCCO)c(Br)c1`, the Potency was 42.3 µM (active).

For `O[C@@H](c1cc(C(F)(F)F)nc2c(C(F)(F)F)cccc12)[C@H]1CCCCN1`, the Potency was 21.1 µM (active).

In the case of `CCC(C)(C)c1cc(O)c(C(C)(C)CC)cc1O`, the Potency was 61.1 µM (active).

As to `CN1CCN(C2Cc3ccccc3Sc3ccc(Cl)cc32)CC1` (stereo not given), the Potency is 21.1 µM (active).

On to `Cc1ccc(-n2[nH]c(C)c(N=Nc3cccc(-c4cccc(C(=O)O)c4)c3O)c2=O)cc1C`, for which the Potency was 26.6 µM (active).

Take `CC(=O)OC(OC(C)=O)c1ccc([N+](=O)[O-])o1`: the Potency was 62.2 µM (active).

As to `CCN(CC)CCNc1ccc(CO)c2sc3ccccc3c(=O)c12`, the Potency is 10.6 µM (active).

For the compound `COc1ccccc1OCCNCC(O)COc1cccc2[nH]c3ccccc3c12` (stereo not given), the Potency was 9.44 µM (active).

As to `CN(C)CCCN1c2ccccc2Sc2ccc(C(F)(F)F)cc21`, the Potency was 18.8 µM (active).

With `COC(=O)C1=C(C)NC(C)=C(C(=O)OCCCN2CCC(c3ccccc3)(c3ccccc3)CC2)C1c1cccc([N+](=O)[O-])c1` (stereo not given), the Potency is 23.7 µM (active).

As to `Cc1cccc(C)c1NC(=O)CN1CCN(CCCC(c2ccc(F)cc2)c2ccc(F)cc2)CC1`, the Potency was 26.6 µM (active).

Consider `Cc1cc(Nc2ccc(O)cc2)ccc1N`, for which the Potency is 27.2 µM (active).

For `Nc1cc(Cl)c([N+](=O)[O-])cc1O`, the Potency result was “inactive”.

Consider `CCCCCCCCCCOCC(O)CN` (stereo not given), for which the Potency was 26.6 µM (active).

With `COc1cc(C=C2CCC/C(=C\c3ccc(O)c(OC)c3)C2=O)ccc1O`, the Potency is 33.5 µM (active).

Regarding `Cc1cc2c(C(C)C)c(O)c(O)c(C=O)c2c(O)c1-c1c(C)cc2c(C(C)C)c(O)c(O)c(C=O)c2c1O`, the Potency is 13.3 µM (active).
